Sampled rows, rich in hits. Any-hit rate of the full collection: about 3%.
SARS PLP yeast = blocks SARS-CoV papain-like protease in a yeast assay; AID 485353; S. cerevisiae expressing SARS-CoV PLpro, growth rescue; Potency, µM (highest dose often 32.9 µM), for the others: at the top dose activity, positive = growth rescue, most hits filed as activators; 330,000 tested, 0.19% active; calls by dose curve; also: 0% is about no effect; nearly all actives have a fitted effect of over 55% in size
Sm TGR inh = inhibitors of Schistosoma mansoni thioredoxin glutathione reductase | Q962Y6 | purified TGR, DTNB reduction, TNB absorbance 405 nm | Potency, µM (top dose mostly 114 µM), for the others: top-dose activity change, negative = inhibition, most hits filed as inhibitors | 360,000 tested, 3% active; active = well fitted inhibition curve with a large enough effect; inconclusive = small, poorly fitted or top-dose-only effect; inactive = no such curve, though single readings can be large or run the other way; also: % is scaled to controls: 0 for no effect and ±100 for the full control effect; nearly all actives have a fitted effect of over 60% in size
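Kinetic colorimetric format: TGR-catalysed, NADPH-driven DTNB reduction monitored via TNB absorbance. Enzyme dispensed at 20 nM; compound exposure 15 min at room temperature before reaction start.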
An asterisk follows results filed as active; ? = inconclusive; · = no result shown. Potency is read from the fitted curve at half-maximal effect.

SMILES	SARS PLP yeast	Sm TGR inh
CCOc1ccc(-n2c(=O)c3c(C)c(C)sc3n(Cc3ccccc3C)c2=O)cc1	·	-1%
N#Cc1c(N2CCOCC2)nc(-c2ccco2)c2c1CCCC2	-4%	2.8µM*
CC(=O)c1cccc(N=Cc2c(O)ccc3ccccc23)c1	-5%	-17%
O=C(O)c1cccc(NC(=O)c2ccc3c(c2)C(=O)N(c2cccc([N+](=O)[O-])c2)C3=O)c1	1%	3%
O=C(NC(=S)Nc1ccc(N2CCOCC2)cc1)c1cccs1	0%	8.9µM*
CC(=O)OC1=CN(Cc2ccccc2)S(=O)(=O)c2ccccc21	·	1%
COc1ccc(-c2nc(CNS(=O)(=O)c3cccc(F)c3)cs2)cc1	·	-7%
C=CCn1c(SCC(=O)Nc2c(C)n(C)n(-c3ccccc3)c2=O)nc2scc(-c3ccccc3)c2c1=O	16%	-8%
NC1(C#Cc2ccc3oc(=O)c(-n4cc(-c5ccsc5)nn4)cc3c2)CCCCC1	6%	56µM*
COc1ccc(N2C(=O)CC(Nc3cccc(C(C)=O)c3)C2=O)cc1OC (centres undefined)	-3%	56µM*
CC1=C(CC(=O)O)c2cc(F)ccc2/C1=C/c1ccc(S(C)=O)cc1 (centres undefined)	-1%	20µM*
CCc1cccc(NC(=O)c2oc3ccc4c(c3c2C)C(=O)CC(C)(C)O4)c1	·	-1%
CCCCNC(=O)c1cnn2c(C)c(Cc3c(F)cccc3Cl)c(C)nc12	·	-1%
CCCCN(C)CCn1c(=S)[nH]c2cc(OCC)c(OCC)cc2c1=O	0%	-11%
COc1cc(CN(C(=O)c2ccc(OC(C)C)cc2)c2ccccn2)cc(OC)c1OC	·	2%
O=C(CCS(=O)(=O)c1cc2c3c(c1)CCN3C(=O)CC2)NCc1ccc(F)cc1	·	7%
Cc1cccc(CNS(=O)(=O)c2ccc(-c3coc(C)n3)cc2)c1	·	2%
C/C(=N\NC(=O)c1ccc(CSc2nc(C)cc(C)n2)cc1)c1ccco1	-1%	45µM*
O=C(CSc1nc2c(c(=O)[nH]1)CN(Cc1ccc3c(c1)OCO3)CC2)Nc1ccc(F)cc1	·	6%
CC#CC#Cc1cccc(=O)o1	-1%	20µM*
O=C(NCc1ccc2c(c1)OCO2)c1nc(S(=O)(=O)Cc2ccccc2)ncc1Cl	-2%	3.2µM*
COc1ccc2nc(Nc3sc4c(c3C(N)=O)CCCC4)sc2c1	-66%	13µM*
CCN(C(=O)c1nn(-c2ccc(C)cc2)c(=O)c2c1c1ccccc1n2C)c1ccc(F)cc1	·	6%
Nc1cc(Cl)ccc1N1CCCCC1	0%	0%
CC(=O)/C(=C/c1ccccc1)C(=O)Nc1ccccc1C	0%	45µM*
SMILES	SARS PLP yeast	Sm TGR inh
Cc1cccc(-c2nc(SCC(=O)N(C)c3ccccc3)c3c(=O)n(C)c(=O)n(C)c3n2)c1	·	-16%
CCOCCCN(Cc1ccco1)C(=O)c1cc2c(=O)[nH]c3ccc(C)cc3c2s1	5%	40µM*
O=c1[nH]c(=O)n(CCC2=CCCCC2)c(O)c1/C=N/N1CCOCC1	0%	0%
CC(C)N(C(=O)Cn1cc(S(=O)(=O)Cc2ccc(Br)cc2)c2ccccc21)C(C)C	·	2%
CCc1ccc(NCc2cc3cc4c(cc3n(CC(=O)Nc3cccc(OC)c3)c2=O)OCO4)cc1	·	-17%
C#CCOCCOCCOCCNc1nc(N2CCN(C(=O)CCCCCCCCCCNC(=O)Cn3cc(C[C@@H](C)O)nn3)CC2)nc(N2CCN(C(=O)CCCCCCCCCCNC(=O)[C@@H](CCC(=O)O)n3cc(CCCCCN)nn3)CC2)n1	-1%	-17%
CSc1cccc(NC(=O)C2CCN(c3ncnc4c3nc3n4CCCCC3)CC2)c1	·	2%
CCc1c(C)nc2nncn2c1Nc1ccc(C)c(F)c1	·	1%
CC(=O)Nc1ccc(NCc2cccs2)cc1	5%	17%
O=C(CCN1CCN(c2ccccc2F)CC1)c1ccc(Br)cc1	-16%	0%
CCCCOc1ccccc1Cn1c(=O)sc2ccccc21	·	6%
CC1CCCCN1CC(=O)c1ccc2cc[nH]c2c1 (centres undefined)	4%	8.9µM*
Cc1cccc(NC2=C(NC(=O)c3ccccc3)C(=O)c3ccccc3C2=O)c1	-41%	2.2µM*
CCCOc1ccc(C2NC(=O)NC2=O)cc1 (centres undefined)	10%	-4%
COc1ccccc1N1CCN(Cc2ccc(F)cc2)CC1	0%	-18%
COc1cc2c(cc1OC)n(Cc1ccc([N+](=O)[O-])cc1)c(=O)n1nc(-c3ccccc3)nc21	·	4%
COC(=O)[C@]1(CC(C)C)N[C@H](c2ccc(-c3ccc(F)cc3)c(OC)c2)[C@@H]2C(=O)N(C)C(=O)[C@@H]21	-16%	20µM*
COc1ccccc1CNC(=O)CCS(=O)(=O)c1cccc2nonc12	2%	45µM*
COc1ccc(Cn2c(-c3ccco3)nc3c(c(=O)c4ccccc4n3C)c2=O)cc1	-2%	50µM*
O=C1NC(c2ccc(Br)cc2)Nc2sc3c(c21)CCC3 (centres undefined)	-3%	21%
COc1c(C)cc(Br)cc1C(=O)NC(=S)Nc1ccc(Cl)c(C(=O)O)c1	0%	-31%
Cc1cc(C)nc(SCC(=O)Nc2nc(-c3ccccc3)c(-c3ccccc3)o2)n1	-3%	-10%
CC(C)C1Cc2c(C#N)c(N)sc(=S)c2CO1 (centres undefined)	3%	10µM*
C=CCOc1ccc(C(=O)Nc2ccccc2C(=O)NCc2cccnc2)cc1	-7%	40µM*
CCOC(=O)CC(NS(=O)(=O)c1cc(-c2cc(C)no2)ccc1C)c1ccc(C)cc1 (centres undefined)	·	-1%
SMILES	SARS PLP yeast	Sm TGR inh
O=C(Nc1cccs1)N1CCN(c2ncccn2)CC1	-1%	18µM*
COc1cc(NS(=O)(=O)c2c(C(=O)N3CCCCC3)c(C)n(C)c2C)cc(OC)c1OC	·	4%
C=CCn1c(O)c(CN2CCOCC2)c(C)c(C#N)c1=O	3%	40µM*
COc1ccc(/C(C)=N/NC(=O)c2ccc(CSc3nncn3C)cc2)cc1	0%	4%
CC(=O)Nc1ncc2c(n1)CC(c1ccco1)CC2=O (centres undefined)	2%	-27%
CN(CCO)c1cc(Sc2nc3ccccc3s2)c2nonc2c1[N+](=O)[O-]	-23%	0.32µM*
CCOC(=O)c1ccc(NC(=S)NCc2ccco2)cc1	-2%	11µM*
O=C(N/N=C/c1ccc(-c2ccc([N+](=O)[O-])cc2)o1)C(O)c1ccccc1 (centres undefined)	7%	-24%
Cc1ccc(C(=O)N2CCN(c3ccc(NC(=S)NC(=O)c4cccs4)cc3)CC2)cc1	1%	10%
COc1ccc(Nc2ncc(C(=O)Nc3ccc(F)cc3F)c3ccccc23)cc1	·	11%
CC(=O)c1cc(C(=O)Nc2cccc(C)c2)c2ccccn12	·	10%
CCOC(=O)c1c(S(=O)(=O)N2CCC(C(=O)NCc3cccc(OC)c3)CC2)c(C)n(C)c1C	·	3%
COc1ccccc1CNC(=O)CSc1nc2nc(C)c(Cc3ccccc3Cl)c(C)n2n1	·	-5%
CCC(Sc1nnc(-c2ccc(OC)c(OC)c2)c(-c2ccc(OC)c(OC)c2)n1)C(=O)NC1CCCC1 (centres undefined)	·	-4%
O=C(O)C1Cc2ccccc2-c2ccccc2C1	-1%	-3%
CCCCn1nc(NC(=O)c2cccc(Cl)c2)c2cc3cccc(C)c3nc21	·	0%
O=C(c1ccccc1Cl)n1nc(-c2cccnc2)nc1NCc1ccc(F)cc1	·	2%
CC(=O)N1c2c(cc(Br)cc2S(=O)(=O)NCc2ccccc2Cl)CC1C (centres undefined)	·	9%
CCN(CC)C(=O)CSc1nc2cc3c(cc2c(=O)n1CCCCCC(=O)NCCc1ccc(OC)c(OC)c1)OCO3	·	-8%
COc1ccc(N2C(=O)CC(Sc3nc4ccccc4s3)C2=O)cc1OC (centres undefined)	-6%	8.9µM*
CC(C)Cn1cc(NC(=O)N2CCN(c3ccccc3F)CC2)c2ccccc2c1=O	·	10%
CCc1noc(-c2ccc(N3CCCCC3C)c([N+](=O)[O-])c2)n1 (centres undefined)	·	1%
O=C(Nc1ccc2oc(-c3cccnc3)nc2c1)c1ccco1	-9%	50µM*
CCOc1ccc(CCNC(=O)c2cc3c(=O)oc4ccc(C)cc4c3s2)cc1OCC	·	-8%
